# Yp Topo-I inh – inhibitors of Yersinia pestis topoisomerase I; AID 504884; Y. pestis Topo-I cleavage product accumulation, plate reader; actives 0.064% (n = 360,000); activity, % at 10 µM; in the data active = activity above about 50%, passing the limit was not always enough
# PfHsp40 rescue – rescue of PfHsp40-mediated yeast toxicity; S. cerevisiae expressing PfHsp40, growth rescue, ATP luminescence; growth rescue, % at 12.5 µM; actives 0.68% (n = 340,000); AID 504582; in the data active = growth rescue above about 28%, passing the limit was not always enough;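 also: yeast W303a lacking pdr1 and pdr3 grown in galactose medium; growth measured after three days at 30 °C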
# Mtb BioA inh – BioA (M. tuberculosis) enzyme inhibition; purified M. tuberculosis BioA enzyme, plate reader; inhibition, % at 9.99 µM; actives 0.096% (n = 360,000); AID 602481; in the data active = inhibition above about 40%
# FadD28 FP inh – blocks FadD28 binding to the bisubstrate probe; fluorescence polarization; inhibition, % at 12.5 µM; actives 0.22% (n = 360,000); AID 588549; in the data active = inhibition above about 8.5%, passing the limit was not always enough
# PrP UTR inh – suppresses PrP 5' UTR mRNA reporter expression. cell-based PrP 5' UTR mRNA reporter, plate reader. inhibition, % (concentration not given with the values). actives 0.35% (n = 340,000). AID 488862; in the data active = inhibition above about 52%; also: 0 = median of the neutral control wells
# An asterisk follows results filed as active; u = inconclusive; x = not tested or not shown. Hits are enriched below; roughly 1.1% of the tested compounds scored in any of these assays.
SMILES,Yp Topo-I inh,PfHsp40 rescue,Mtb BioA inh,FadD28 FP inh,PrP UTR inh
CC1CC(C)CN(C(=O)c2cccc(S(=O)(=O)Nc3cc(C(F)(F)F)ccc3Cl)c2)C1 (configuration not stated),12.5,224.6*,x,-6.1,-13.8
COc1ccc(S(=O)(=O)Nc2cccc3c2O[C@H](CN(C)S(=O)(=O)c2ccc(C)cc2)[C@@H](C)CN([C@@H](C)CO)C3=O)cc1,x,x,-3.6,x,x
CN(C)S(=O)(=O)c1ccc(C(=O)NCc2ccccc2)cc1,2.1,0.2,x,1.8,-11.5
C=C(C)Cc1c(C)c(C#N)c2[nH]c3ccccc3n2c1=O,13.8,131.2*,0.3,0.6,-15.0
Cc1ccsc1/C=C/c1ccc2cccc(O)c2n1,12.3,445.8*,-1.7,-4.0,-55.5
COc1cccc(C(C)=C2SC(=S)NC2=O)c1,0.7,83.4*,x,-7.6,5.6
O=C1NC(=S)S/C1=C\C=C\c1ccc([N+](=O)[O-])o1,-22.2,-0.4,1.7,13.8*,-6.6
C[C@]12C(=O)N(c3ccccc3)C(=O)N1[C@H]1c3ccccc3OC[C@@H]1[C@H]2c1ccccc1,6.1,98.0*,-2.6,-4.1,-21.4
CO[C@@H]1CN(C)C(=O)c2cc(NS(=O)(=O)c3cn(C)cn3)ccc2OC[C@@H](C)N(CC2CC2)C[C@@H]1C,x,x,0.4,x,x
COc1ccccc1N1CCN(C(=O)c2cc3n(n2)C(C(F)(F)F)CC(c2ccco2)N3)CC1 (configuration not stated),30.9,-0.4,-1.5,-3.9,-7.9
CN1C(=O)c2cc(NC(=O)C3CCCC3)ccc2OC[C@@H]2O[C@H](CC(=O)O)CC[C@@H]21,x,x,-2.5,x,x
COc1ccc2c(c1)OC[C@H]1[C@H]2N2C(=O)c3cc(C)ccc3NC(=O)[C@@]2(C)[C@H]1c1ccccc1,16.1,297.4*,-0.4,-6.8,-20.0
O=C(C[C@@H]1CC[C@H](NC(=O)C2CCC2)[C@H](CO)O1)NCCCN1CCOCC1,x,x,1.8,x,x
CCCCCCC(=O)Nc1cc2c(C)cc(=O)oc2cc1C,5.7,-0.2,-0.6,-2.8,-8.0
CCCC1=Nc2cc(C(=O)NCCCOC(C)C)ccc2Sc2ccccc21,3.6,3.6,-0.9,-0.7,-8.8
Cc1cc(NS(=O)(=O)c2ccc(CC(C)C)cc2)no1,8.4,39.9*,-1.4,0.2,-7.0
COc1cc2cnc(-c3ccccc3)c(C(=O)c3ccc(F)cc3)c2cc1OC,35.2,411.4*,1.0,-4.1,-1.9
COC(=O)c1ccc(Cn2cnc3c(sc4nc(N5CCOCC5)c5c(c43)CCCC5)c2=O)o1,52.0*,3.1,-0.8,-4.0,-7.8
Cc1nc(N)sc1-c1csc(Nc2cccc(C(=O)O)c2)n1,-15.4,-1.3,7.6,23.3*,-0.4
Oc1c(CN2CCCCC2)ccc2cccnc12,5.0,46.7*,0.2,-0.2,19.8
COc1cccc2c1NC(C(=O)O)C1CC=CC21 (configuration not stated),-8.6,-0.1,x,6.5,-14.5
C[C@@H]1CCCCO[C@@H](CN(C)C(=O)Nc2ccc3c(c2)OCO3)[C@H](C)CN([C@@H](C)CO)C(=O)c2cc(NC(=O)Nc3cccc4ccccc34)ccc2O1,x,x,-3.4,x,x
COc1ccccc1CNC(=O)C[C@H]1C=C[C@@H](NC(C)=O)[C@H](CO)O1,x,x,-2.6,x,x
COc1cc(/C=N/NC(=O)c2cc(-c3cccn3C)n[nH]2)cc(OC)c1OC,0.2,0.5,1.5,0.1,-61.0
CC(=O)Nc1cccc(/C(C)=N/Nc2ccc(S(=O)(=O)Nc3ccccc3C(=O)O)cc2[N+](=O)[O-])c1,-14.1,3.1,10.7,18.9*,7.5
SMILES,Yp Topo-I inh,PfHsp40 rescue,Mtb BioA inh,FadD28 FP inh,PrP UTR inh
COC(=O)C1=NNC2(c3ccc(Cl)cc3)C(=O)N(c3ccc(Cl)cc3)C(=O)C12 (configuration not stated),5.9,45.2*,0.1,1.2,-12.2
O=C(COC(=O)CNS(=O)(=O)c1ccc2ccccc2c1)Nc1ccccc1Sc1ccccc1,62.0*,0.7,x,-3.7,-9.9
Oc1c(Cl)cccc1Cc1cc(Cl)cc(Cl)c1O,-5.8,406.5*,3.5,11.9*,-54.4
O=C(C[C@@H]1CC[C@@H]2[C@H](COC[C@H](O)CN2Cc2cccc(F)c2)O1)NCCc1ccncc1,x,x,-0.7,x,x
CCCCCOc1ccc(C2C(C(=O)c3ccc(C)o3)=C(O)C(=O)N2c2cc(C)on2)cc1 (configuration not stated),87.9*,-0.7,-2.7,-6.0,-30.9
COc1cc(/C=C2\SC(=Nc3ccc(Cl)c(C(=O)O)c3)NC2=O)c(Br)c(Br)c1O,-10.2,7.2,-12.1,14.8*,-0.8
C[C@@H]1CCCCO[C@H](CN(C)C(=O)CCC(F)(F)F)[C@H](C)CN([C@H](C)CO)C(=O)c2cc(NC(=O)C3CCCCC3)ccc2O1,x,x,0.1,x,x
Nc1ccc2ccccc2c1[N+](=O)[O-],-3.3,0.5,x,-15.6,-7.3
CC(C)NC(=O)N1[C@H](CN(C)C(=O)c2cccnc2)[C@@H](c2ccccc2)[C@@H]1CO,x,x,2.8,x,x
O=C1CC(c2ccccc2)c2cccc(F)c21 (configuration not stated),-6.5,39.1*,7.2,-3.1,-30.9
Cc1cc(Cl)ccc1OC(C)C(=O)Nc1ccc(C(=O)Nc2ccccc2C(=O)O)cc1 (configuration not stated),14.0,51.7*,9.1,-28.1,-11.1
COC(=O)c1ccc2cc(OC)cc([N+](=O)[O-])c2n1,2.6,37.4*,x,-3.3,-16.2
O=C(NCCCSc1ccccc1)c1cc(Br)ccc1O,-6.5,196.0*,-0.5,-5.6,-28.5
Cc1cc(N)n2ncc(-c3ccccc3)c2n1,-4.7,0.7,0.5,1.4,-132.2
COC(=O)C1(O)CC(C(C)C)=NN1C(=O)c1ccccc1 (configuration not stated),-1.0,45.0*,x,0.3,-26.5
CCCN(C)C[C@@H]1Oc2cc(-c3ccccc3F)ccc2S(=O)(=O)N([C@@H](C)CO)C[C@@H]1C,x,x,-1.0,x,x
OCC[C@@H]1C[C@@H](O)[C@H](O)[C@@]2(Cc3ccccc3CO2)O1,-2.3,45.6*,-0.6,-0.1,-26.7
CCOC(=O)c1sc(-c2ccc(Cl)cc2Cl)nc1O,1.8,60.4*,x,0.0,-14.9
CCn1c2ccc(C)cc2c2nc3cc(C(=O)O)ccc3nc21,-0.3,311.9*,x,-4.8,0.7
CCCCN1C=C(C(=O)c2ccccc2)C(=O)CC1,2.7,-1.6,-1.5,-0.7,4.1
CCOC(=O)C1=CN(Cc2cccc(-c3cccnc3)c2)S(=O)(=O)N(C)C1C (configuration not stated),16.2,1.5,1.2,-4.5,-10.5
C=CCn1c(=O)c(C(=O)NCCNCC)c(O)c2ccccc21,-15.7,0.1,-3.8,-6.4,-2.2
Cc1ccc(C2CC2C(=O)NNC(=S)Nc2cccc(C)c2)cc1 (configuration not stated),2.7,u,0.2,-5.0,-29.5
CC(=O)c1cccc(NC(=S)NC2CCCCCCC2)c1,3.2,-1.1,0.5,14.1*,-5.9
CCc1cccc(NC(=O)Cn2c(=O)oc3cc(S(=O)(=O)N4CCOCC4)ccc32)c1,5.9,-0.5,1.2,41.2*,-29.3
C[C@@H]1CN([C@@H](C)CO)C(=O)c2cc(-c3cncnc3)cnc2O[C@H]1CN(C)C(=O)Cc1ccccn1,x,x,-1.8,x,x
